The record followed here is article PMC12136788.

T1: UNK ZnF1-3 (human, UniProt Q9C0B0 31-174)
T1 sequence: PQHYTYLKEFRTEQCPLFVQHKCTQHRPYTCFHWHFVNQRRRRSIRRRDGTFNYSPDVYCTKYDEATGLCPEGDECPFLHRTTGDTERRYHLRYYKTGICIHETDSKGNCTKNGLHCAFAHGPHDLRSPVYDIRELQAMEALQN

B1: chr5:141234466:141234467:-_ENSMUSG00000000149_ENSMUST00000000153|mus_mus|FALSE|FALSE (ssRNA)
RNA: GGGAGUUCUACAGUCCGACGAUCAGGACAAUAGUCAAGGGUAACAGUGAAAUUAAAAUUAAAAAAAAAAAUACAAACGCCUAAGGUCUGGGAGAAACCUGACUACAAUCUACGUGGAGAAACUUGUAAAUGACUCCAGCCUGGCAACAGAGGAUUGAGCAUCA
B2: chr1:220276048:220276049:+_ENSG00000067704_ENST00000302637|hu_hu|hu_hu_hu_mus_True|8_58 (ssRNA)
RNA: GGGAGUUCUACAGUCCGACGAUCGCAAAUUGCCUGGUUGGCGGGAAUUGUCCAAGGCUGGGUGGUCCAAACUAAAAUACUAACAGGGGAUGAGGCAUCUGUAAGAGACUCCAACUUCGGAGGAGGUUUUAAGAGAGGGAAUCUCAACAGAGGAUUGAGCAUCA
B3: chr1:220276048:220276049:+_ENSG00000067704_ENST00000302637|hu_hu|hu_hu_hu_mus_True|1_38 (ssRNA)
RNA: B2 RNA with U77C, A78G, G100A, U127C, U129C, A131G, A135G, G138A, C142U
B4: chr2:9570881:9570882:+_ENSG00000119203_ENST00000238112|hu_mus|hu_hu_hu_mus_False|28_58 (ssRNA)
RNA: GGGAGUUCUACAGUCCGACGAUCACUUGUCUUCUGAAGGAACCAGGGCAGGGCUCCACAGUGAUCCAAAUGGAAAUGACUAAUUAACAGAAGGUCGAUCUCAGCUGGGUCAAUUAAGUCAAUGUAAGGAAGGGCAUCCAUUCCCAACAGAGGAUUGAGCAUCA
B5: chr2:114709107:114709108:+_ENSG00000115091_ENST00000536059|hu_mus|FALSE|FALSE (ssRNA)
RNA: GGGAGUUCUACAGUCCGACGAUCAGAGAGGACAAUGUUCUUGUAGAGAGGACGCCGGACAUCAAUGGGGCAAUUCUGAAUGACUUCAUCUACAACUUCUGAGAUAGGUUGUGUAAAAUCUGGAUUAGCAAACUCUGGAUGGAACAACAGAGGAUUGAGCAUCA
B6: chr1:220276048:220276049:+_ENSG00000067704_ENST00000302637|hu_hu|hu_hu_hu_mus_True|48_78 (ssRNA)
RNA: GGGAGUUCUACAGUCCGACGAUCGCAAAUUGCCUGGUUGGCGGGAAUUGUCCAAGGUUGUGUGGUCCAAACUAAAACGCUAACAGGAGAUGAACCAUCUGUAAGAGACUCCAACUUCGGAGGAGGUCUCAGGAGGGGGAAUCUCAACAGAGGAUUGAGCAUCA
B7: chr5:141234466:141234467:-_ENSMUSG00000000149_ENSMUST00000000153|mus_mus|motif|central (ssRNA)
RNA: B1 RNA with U81G, A82G
B8: chr20:21346065:21346066:+_ENSG00000088930_ENST00000377191|hu_hu|FALSE|FALSE (ssRNA)
RNA: GGGAGUUCUACAGUCCGACGAUCUCCUGGAAGCAUUACAGCUUUAAAAAUGUAAUCUUCAGCAAACUGUGGGUCUUUAAAAUUAAUACUGACUACAGUGUUCUGUGUCAGAUCCCUUAACAUAGGAACAGGAGAACAUACUAUCAACAGAGGAUUGAGCAUCA
B9: chr1:220276048:220276049:+_ENSG00000067704_ENST00000302637|hu_hu|hu_hu_hu_mus_True|8_28 (ssRNA)
RNA: B2 RNA with U77C, A78G, C108U, U109G, C114U
B10: chr1:59924863:59924864:+_ENSMUSG00000067336_ENSMUST00000087435|mus_hu|FALSE|FALSE (ssRNA)
RNA: GGGAGUUCUACAGUCCGACGAUCGCUGCCAAAUUUUAGCCGGGGCUCUUUUGUUGAAUUUUUGGUGUUCAAAGGCAAACUAGUAGGUCUCUUGGGAAGGUUCUGCUGCUUGGGGAGAGGAUAGAUCUGAGUAGGCAGAACAUCCAACAGAGGAUUGAGCAUCA
B11: chr17:13115065:13115066:+_ENSMUSG00000068039_ENSMUST00000151287|mus_hu|motif|central (ssRNA)
RNA: GGGAGUUCUACAGUCCGACGAUCAAUAGUUGCUCCAGAAGCUUUGGCAAUGCGUUUAAGGUCCCUUUUUAAAACUCUUCGGACUGCCAUAGCACCAGCCUCCACAAAAUACUUCAGACACAUAUCAUCAAUUCCACCAGUGGUCAACAGAGGAUUGAGCAUCA
B12: chr7:112906983:112906984:-_ENSMUSG00000036862_ENSMUST00000078482|mus_mus|FALSE|FALSE (ssRNA)
RNA: GGGAGUUCUACAGUCCGACGAUCUGGGGAGAUAACUGGAGUCCCUGGUGGUGCAUUUUCACGGAGCACAGCCUCACUACUAGUUCUGGGAAAGCGGGGUCCACGCUCAGGCUCUCCCUGUAUUCCAACAACGACCACACCAGUCAACAGAGGAUUGAGCAUCA
B13: chr12:48362563:48362564:+_ENSG00000134291_ENST00000256686|hu_hu|hu_hu_hu_mus_False|18_58 (ssRNA)
RNA: GGGAGUUCUACAGUCCGACGAUCUCCGUCAAGCCCUUCGAUAGACCCUUGCGGGGGAAACUGUAAUCACUUUGUAUUUCUAAAAAAAAGAAACGCCAAAAACUUUCCAAAAAGCGGUUCAAAAAGCAGGCGGGAGGGGGAGGUCAACAGAGGAUUGAGCAUCA
B14: chr4:140556289:140556290:+_ENSMUSG00000036622_ENSMUST00000037055|mus_mus|mus_mus_mus_hu_False|18_68 (ssRNA)
RNA: GGGAGUUCUACAGUCCGACGAUCGAUGGAGCUCACCAGGCCCCCUUUUGCCGUGCAGAACCCUGUGCGAGUCACCACUGCCAGGACGUGCGGUCCCACAUAGGCCCGGGCCUGCAAAAUGAGGGUGCCGCAGAAGAGUGUGUGCAACAGAGGAUUGAGCAUCA
B15: chr2:176857141:176857142:-_ENSG00000144320_ENST00000272748|hu_hu|motif|central (ssRNA)
RNA: GGGAGUUCUACAGUCCGACGAUCUUUUUGUAAUCUCUGAUUUUUUUCCCUAAAUUCUUCCAAUGCUUGAAUUUCCUUAUCGGUACUUUCUAGAACUUCUACAGUUGAAGGUUUUGUCCUCCAUCGAGAAAAUAAUCCACCCAUCAACAGAGGAUUGAGCAUCA
B16: chr4:144461564:144461565:+_ENSG00000153147_ENST00000283131|hu_hu|motif|central (ssRNA)
RNA: GGGAGUUCUACAGUCCGACGAUCCCUCCCUUGUUGAAUGACUAUUGAAUCCAGUCUGAGUUUCAUCUCAGCACGUUCGGCGGUUCUUUCUUCUACAGUGUUAUCAGUUAUAAAGCGGAACACUCUGACUGUCUUAGUCUGCCCCAACAGAGGAUUGAGCAUCA
B17: chr12:493273:493274:-_ENSG00000073614_ENST00000399788|hu_mus|hu_hu_hu_mus_False|28_108 (ssRNA)
RNA: GGGAGUUCUACAGUCCGACGAUCUUUUCUCUCUACCACAGGGAUCUUCAAUGUAGAUCCUUGAAGUUCCCAAAAUUUUGCCAGUUGAUCCAAGAAGUCCAAUCUUACUCUGGUCAUUGCCUCAAGUUCAUUCAGGCGCUGGACCAACAGAGGAUUGAGCAUCA

Substitutions are numbered along the chain they refer to. Over roughly 24,000 sequences, “enrichment r” has its median near 0.99; the highest 2% begin near 3.7. The full list was thinned out, with the highest values kept by preference.

The target of this test is T1, UNK ZnF1-3. As to the kind of experiment: nsRBNS (natural sequence RNA bind-n-seq); RBNS binding buffer (assumed for nsRBNS): 25 mM Tris pH 7.5, 150 mM KCl, 3 mM MgCl2, 0.01% Triton X-100, 500 ug/ml BSA, 20 U/ml SUPERase-In, 4 C; UNK is unkempt and MSI1 is Musashi-1; names of the RNAs are library labels; protein concentration not given here; high values mean tight binding.
On to B1, for which the binding signal came to 14.8 enrichment R.
In the case of B2 it was 3.69 enrichment R; in that of B3, 3.48 enrichment R.
Molecule B4 yielded a binding signal of 1.47 enrichment R.
Molecule B5 gave a binding signal of 1.28 enrichment R.
For the molecule B6, the binding signal came to 1.31 enrichment R.
In the case of B7 it was 11.3 enrichment R; in that of B8, 1.24 enrichment R.
In the case of B9 it was 2.55 enrichment R; in that of B10, 1.44 enrichment R.
The molecule B11 yielded a binding signal of 1.25 enrichment R.
In the case of B12 it was 0.989 enrichment R.
Take B13: the binding signal is 1.93 enrichment R.
Regarding B14, the binding signal turned out to be 0.954 enrichment R.
Turning to B15, the binding signal stood at 0.655 enrichment R.
On to B16, for which the binding signal is 0.923 enrichment R.
B17 displayed a binding signal of 0.902 enrichment R.
